About 25,000 (6.9%) of roughly 360,000 compounds were called active. Not shown: some 9% with an inconclusive outcome. The call rests on the fitted dose curve; in most records, active means well fitted inhibition curve with a large enough effect; inconclusive means small, poorly fitted or top-dose-only effect; inactive means flat fitted curve, though single readings scatter. For the sample, actives were picked, then their nearest neighbours and some compounds at random.
Biological target: Luciferin 4-monooxygenase (Photinus pyralis) (UniProt P08659)
Experiment: qHTS profiling assay for firefly luciferase inhibitor/activator using purifed enzyme and Km concentrations of substrates (counterscreen for miR-21 project); further: nearly all actives have a fitted effect of over 55% in size;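 on activity change, negative = inhibition: plate controls were vehicle for no effect and reference inhibitor for full effect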
Settings: purified FLuc, luminescence inhibition; series mostly up to 57.5 µM; activity change, negative = inhibition: at the top concentration
Outline: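 Biochemical qHTS of compounds, final roughly 60 µM downward over six points, against 10 nM purified firefly luciferase using Km concentrations of substrates (10 uM D-luciferin, 10 uM ATP) in Tris acetate pH 7.5 buffer; luminescence output.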
Potency means the concentration at half of the fitted maximal effect.

Luciferin 4-monooxygenase (Photinus pyralis), sequence (P08659 whole entry, looked up): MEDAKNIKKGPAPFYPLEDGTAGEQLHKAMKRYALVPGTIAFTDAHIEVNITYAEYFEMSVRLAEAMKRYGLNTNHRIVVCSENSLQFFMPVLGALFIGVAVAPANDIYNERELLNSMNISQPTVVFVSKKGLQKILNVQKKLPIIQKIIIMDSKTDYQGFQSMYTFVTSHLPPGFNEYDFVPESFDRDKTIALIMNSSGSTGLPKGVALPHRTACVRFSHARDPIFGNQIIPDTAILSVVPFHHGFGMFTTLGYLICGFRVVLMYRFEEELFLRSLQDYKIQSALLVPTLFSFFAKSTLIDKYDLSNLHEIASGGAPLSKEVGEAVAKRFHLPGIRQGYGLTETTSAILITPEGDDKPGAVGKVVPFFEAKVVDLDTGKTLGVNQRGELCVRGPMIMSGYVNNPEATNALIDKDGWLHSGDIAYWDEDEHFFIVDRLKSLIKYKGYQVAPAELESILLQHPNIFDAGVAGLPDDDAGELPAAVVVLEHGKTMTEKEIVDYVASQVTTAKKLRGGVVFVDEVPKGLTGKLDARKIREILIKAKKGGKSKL

Row | SMILES | activity change, negative = inhibition | Potency
1 | COc1ccc(-n2ncc3c(SCC(=O)NNC(C)=O)ncnc32)cc1 |  | 16.9 µM (active)
2 | O=C(CSc1cn(CC(=O)N2CCOCC2)c2ccccc12)Nc1ccccc1 | -4.95% (inactive) | 
3 | Cn1c(=O)c2c(SCC(=O)NCC3CCCO3)nc(-c3ccccc3F)nc2n(C)c1=O (configuration not stated) | 4.37% (inactive) | 
4 | OC(CNCCc1ccc(Cl)cc1Cl)COc1ccccc1 (configuration not stated) | 5.25% (inactive) | 
5 | O=S(=O)(c1ccc(Br)c2ccccc12)N1CCOCC1 |  | inactive
6 | C/C(=N/Nc1nc(-c2ccccc2)c(CC(=O)O)s1)c1ccccc1 |  | 5.36 µM (active)
7 | COc1ccc(N2CCN(C(=O)c3c(C)oc4nc(C)nc(N5CCCC5)c34)CC2)cc1 | 6.34% (inactive) | 
8 | O=C(Nc1ccc2c(c1)CCC2)c1ccc(Br)s1 |  | 1.9 µM (active)
9 | CCOc1ccc(CCNC(=O)c2csc3c2CCCCC3)cc1 | -5.62% (inactive) | 
10 | C/C(=N\OC(=O)c1ccccc1)c1c(C)nc2cc(C)ccn12 | -9.53% (inactive) | 
11 | CC(=O)c1ccc(S(=O)(=O)NCCC(=O)N2CCN(c3ccccn3)CC2)cc1 | 1.49% (inactive) | 
12 | CSc1ccccc1NC(=O)COC(=O)CCCOc1ccc(C)cc1 | -0.833% (inactive) | 
13 | COc1ccc(NC(=O)c2cc3cc(C)ccc3n2C)cc1 | -4.75% (inactive) | 
14 | CCC(=O)NC(Nc1cc(C)ccn1)(C(F)(F)F)C(F)(F)F | 0.488% (inactive) | 
15 | CCCc1cc(=O)n2[nH]c(C)c(-c3ccc(Cl)cc3)c2n1 | -2.04% (inactive) | 
16 | CCc1nc2nc(C)cc(Nc3ccc(F)c(Cl)c3)n2n1 | 7.42% (inactive) | 
17 | Cc1ccccc1CSCCNC(=O)C1CCN(S(=O)(=O)Cc2ccccc2)CC1 | -7.53% (inactive) | 
18 | COC(=O)CNS(=O)(=O)c1ccc(Cc2ccc(S(=O)(=O)NCC(=O)OC)cc2)cc1 |  | 3.79 µM (active)
19 | CC(=O)NCCC(=O)Nc1nc(C)c(Cc2ccc3c(c2)OCO3)s1 | -13.8% (inactive) | 
20 | CNc1nc(-c2ccccc2)cc(-c2ccccc2)n1 | -4.74% (inactive) | 
21 | NC(=O)COc1ccc(NC(=O)c2ccccc2-c2ccccc2)cc1 | 0.603% (inactive) | 
22 | Cc1nc2ccccn2c1C(=O)NN=C1CCN(C)CC1 | -1.15% (inactive) | 
23 | Cc1ccc(-n2c(C)cc(C(=O)CN3C(=O)C(=O)N(C4CCCC4)C3=O)c2C)cc1 | -14.7% (inactive) | 
24 | Cn1c(=O)c2c(nc(NCCc3ccccc3)n2Cc2ccccc2Br)n(C)c1=O | -7.21% (inactive) | 
25 | CCc1ccccc1NC(=O)N1CCC2(CC1)Oc1ccccc1C(=O)N2Cc1ccccc1F | -10.7% (inactive) | 
26 | CCCSc1nc2sc3c(c2c(=O)n1-c1cccc(Br)c1)CC(C)(C)OC3 | 0.901% (inactive) | 

Row | SMILES | activity change, negative = inhibition | Potency
27 | CCOc1ccc(C2C(C(=O)Nc3ccc(Cl)cc3)=C(C)Nc3nc(C(F)(F)F)nn32)cc1 (configuration not stated) | 1.24% (inactive) | 
28 | O=C(N/N=C/c1sc(N2CCCCC2)nc1-c1cccs1)c1cccnc1 |  | 21.3 µM (active)
29 | Cc1cccc(NC(=O)CSc2ncc(-c3ccccc3)[nH]2)c1C |  | 13.5 µM (active)
30 | CCOC(=O)N1CCc2c(sc3c2c(=O)n(-c2ccc(CC)cc2)c(=O)n3C)C1 | 0.141% (inactive) | 
31 | CCN1C(=O)/C(=C2\SC(N3CCCCC3)=NC2=O)c2ccccc21 |  | 3.38 µM (active)
32 | CCC(=O)N1CCc2cc(S(=O)(=O)NC(Cc3ccccc3)C(=O)NCc3ccc(C)cc3)ccc21 (configuration not stated) | -1.03% (inactive) | 
33 | COc1cc(-c2noc(C3CCCN(S(=O)(=O)c4cccc(Cl)c4)C3)n2)cc(OC)c1OC (configuration not stated) | 1.11% (inactive) | 
34 | COc1ccc(OCCCC(=O)NCCc2ccccc2)cc1 | 2.74% (inactive) | 
35 | COc1cc(CN2CCC(C(N)=O)CC2)ccc1OCc1ccccc1 |  | 10.7 µM (active)
36 | Cc1cc(C)cc(NC(=S)NCCc2c[nH]c3ccccc23)c1 | -0.441% (inactive) | 
37 | Cc1ccc(CNC(=O)CCc2c(C)nc3c(c(C)nn3-c3ccccc3)c2C)cc1 | -3.65% (inactive) | 
38 | COCCN(Cc1ccccc1)C(=O)Cc1ccc(S(=O)(=O)N2CCOCC2)s1 | -2.29% (inactive) | 
39 | COc1ccc(NC(=O)c2sccc2SCC#N)cc1 |  | 13.5 µM (active)
40 | CCc1cccc(CC)c1NC(=O)Cn1c(=O)c(-c2cc(C)ccc2NC(C)=O)nc2ccccc21 | 3.12% (inactive) | 
41 | COc1ccc(C(=O)c2oc3ccccc3c2NC(=O)COc2cccc(C)c2)cc1 | -3.19% (inactive) | 
42 | CCOC(=O)CCCN1CC(O)=C(c2nc3ccccc3s2)C1=N | 1.19% (inactive) | 
43 | CCOCCCn1c(NN)nc2ccccc2c1=O | 4.5% (inactive) | 
44 | COc1ccc(NC(=O)CCNC(=O)Cn2cnc3sc4c(c3c2=O)CCCC4)cc1OC | 3.17% (inactive) | 
45 | COc1cccc(CNC(=O)C2CCC(CNS(=O)(=O)c3cccs3)CC2)c1 (configuration not stated) | -0.944% (inactive) | 
46 | COc1ccccc1CNC(=O)c1ccc(NC(=O)N2CC(C)Sc3ccccc32)cc1 (configuration not stated) | -13.1% (inactive) | 
47 | O=C(N/N=C/c1c[nH]c2ccccc12)c1ccccc1O |  | 6.01 µM (active)
48 | COc1ccccc1CNc1nc2ccc(Cl)cc2n2cnnc12 | 1.56% (inactive) | 
49 | COc1ccccc1N1CCN(c2ccc(=O)n(CC(=O)NCc3ccc(OC(C)C)cc3)n2)CC1 | -8.85% (inactive) | 
50 | CCOC(=O)c1c(C)oc2nc(C)nc(N3CCN(c4ccc(OC)cc4)CC3)c12 | 5.68% (inactive) | 
51 | Cc1cccc(NC(=S)Nc2ccc(Cl)c(Cl)c2)c1 | -9.32% (inactive) | 
52 | Cc1csc(SCC(=O)N(c2ccccc2)C(C)C)n1 | 0.743% (inactive) | 

From PubChem BioAssay AID588342 (National Center for Advancing Translational Sciences (NCATS), 2011)
